A selection: hits, their analogues and other compounds. The true share with any hit is near 3%.
KLF5 inhibitor – inhibitors of KLF5 expression | hit rate 0.23% among 290,000 | DLD-1 KLF5 promoter-luciferase reporter, luminescence | inhibition, % at 5 µM;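 active means inhibition above a per-plate limit of that plate's mean compound inhibition plus 3 SD, cut at about 60% in these data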;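 further: 0% = DMSO wells and 100% = LY294002 at 200 µM; higher means less KLF5 promoter-driven luciferase light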
IEC-6 tox-1 – kills IEC-6 intestinal cells in KLF5 counter-screen; hit rate 0.78% among 290,000; IEC-6 cytotoxicity, luminescence viability; inhibition, % at 5 µM; in the data active means inhibition above about 22%;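 further: 0% = plate median of test compound wells and 100% = cytotoxic reference compound wells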
CSC inhib – cancer stem cell inhibition. cancer stem cell-like cells viability, luminescence. inhibition, % at 7.5 µM. hit rate 1.1% among 300,000. AID 2717; in the data active means inhibition above about 75%; inconclusive means no clear call, values can overlap the other calls; tested in HMLE shEcad cells
aSyn UTR inh – MLPCN primary screen, SNCA 5' untranslated region. alpha-synuclein 5'UTR reporter, inhibitor activity. inhibition, % (tested at 7.5 µM). hit rate 0.82% among 300,000; in the data active means inhibition above about 60%; inconclusive means no clear call, values can overlap the other calls;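 further: H4 neuroglioblastoma cells stably carrying SNCA 5'UTR luciferase fusion; 0% = DMSO wells and 100% = positive control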
SKKanGAS inh – SKKanGAS growth inhibition. S. pyogenes SKKanGAS, kanamycin growth, BacTiter-Glo, 6 h. inhibition, % at 7.5 µM. hit rate 1.3% among 300,000;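 active means mean replicate score, as percent of positive control median, at least 50; inconclusive means mean below 50 but one replicate at or above 50; inactive means mean and every replicate below 50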;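 further: strain carries kanamycin resistance gene driven by streptokinase promoter and grows in 40 µg/ml kanamycin; loss of luminescence reflects streptokinase promoter inhibition or plain growth inhibition; 0% = median of DMSO wells and 100% = positive control at its reference dose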
KLF5 inh confirm – KLF5 inhibition, confirmation assay; hit rate 79% among 610; DLD-1 KLF5 promoter firefly luciferase reporter, luminescence; shares compounds with KLF5 inhibitor; inhibition, % at 4 µM; AID 1834;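 active means inhibition above a set limit taken from the earlier primary screen, cut at about 63% in these data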;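 further: 0% = DMSO wells and 100% = LY294002 at 200 µM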
IEC-6 tox-2 – rat IEC-6 cytotoxicity, KLF5 inhibitor counter-screen; IEC-6 rat intestinal cells, viability luminescence; shares compounds with KLF5 inhibitor; hit rate 56% among 610; inhibition, % at 4 µM; AID 1905; in the data active means inhibition above about 23%;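 further: cells exposed to compounds for 48 hours before viability read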
Starred values were filed as active, the others as inactive; ? = inconclusive; / = not tested or not shown.

SMILES	KLF5 inhibitor	IEC-6 tox-1	CSC inhib	aSyn UTR inh	SKKanGAS inh	KLF5 inh confirm	IEC-6 tox-2
O=c1[nH]c(C2CCN(S(=O)(=O)c3cccc([N+](=O)[O-])c3)CC2)nc2c1nnn2Cc1ccccc1	8.2	0.8	/	8.1	6.8	/	/
Cc1cc(C)c(NC(=O)CNC(=O)COC(=O)C2=COCCO2)c(C)c1	/	/	-10.1	14.1	-8.4	/	/
COc1cc(/C=C2\SC(=S)N(C(C(=O)O)c3ccccc3)C2=O)ccc1O (stereo not given)	10.0	4.8	-3.0	11.9	12.0	/	/
Cc1ccc(S(=O)(=O)Nc2cc(Cl)c(O)c3ncccc23)cc1	68.1*	5.8	28.9	77.2*	78.9*	78.8*	7.5
CC(=O)N1CCOc2ccc(S(=O)(=O)NCC3CCC(C(=O)Nc4ncccc4C)CC3)cc21 (stereo not given)	-41.4	-0.7	-18.3	6.5	-1.2	/	/
Oc1c(Cl)cc(CN2CCCCC2)c2cccnc12	97.9*	7.0	87.0*	38.5	24.1	92.3*	11.7
Cc1cc(N)ccc1-n1nc2ccccc2n1	/	/	2.8	43.9	-4.4	/	/
Nc1ncnc2c1ncn2[C@H]1C[C@H](O)[C@@H](COP(=O)(O)O)O1	74.8*	-5.8	4.5	9.4	-2.9	-2.9	7.0
COc1ccc(-c2noc(CN3CCCC(OCc4ccccn4)C3)n2)cc1 (stereo not given)	-30.7	5.2	/	2.1	-2.3	/	/
CC(C)(C)C(=O)Nc1ccc(NC(=O)c2ccco2)nc1	94.4*	1.8	1.8	101.6*	0.0	101.7*	8.8
O=C(CN1CC(=O)Nc2ccccc21)NCCc1ccc(Cl)cc1Cl	-33.3	-2.8	2.3	-16.1	-8.8	/	/
Cn1c(SCC(=O)N/N=C/c2ccc([N+](=O)[O-])s2)nnc1-c1ccccc1	4.7	5.6	27.8	-29.7	7.7	/	/
O=C(CN1C(=O)NC2(CCc3ccccc32)C1=O)NCC(=O)Nc1ccc(F)cc1 (stereo not given)	/	/	-22.3	/	/	/	/
COc1ccc(/C=C(/C(=O)c2cccs2)N2C=CC=CC2=C(C#N)C#N)cc1	-9.2	2.7	/	-102.0	-7.1	/	/
COc1ccc(-c2cc3nc4n(c(=O)c3s2)CCCCC4)cc1	-202.0	1.5	32.5	-17.3	12.1	/	/
Cc1cc(NC(=O)CCSc2nc(-c3ccco3)cc(C(F)(F)F)n2)no1	-4.9	-2.4	15.5	20.0	6.2	/	/
O=C(NCCc1ccccc1F)c1ccc2c(c1)OCCO2	99.6*	1.5	1.1	108.2*	3.5	107.5*	-0.4
Cc1oc2c(cc(NS(=O)(=O)c3ccc4c5c(cccc35)C(=O)N4)c3ccccc32)c1C(=O)OC(C)C	-32.3	0.2	30.5	-68.8	/	/	/
COc1ccc(OC)c(/C=N/NC(=O)c2cc3c(OC)cccc3[nH]2)c1	-10.3	8.7	10.5	-9.1	37.4	/	/
CCOC(=O)c1sc(NC(=O)c2ccc3ncsc3c2)nc1C	94.1*	-3.2	3.1	-89.1	-3.1	75.2*	3.1
Cc1cccc(NC(=S)NC(=O)/C=C/c2ccco2)c1	74.0*	78.6*	2.6	-59.8	3.3	23.1	28.5*
COc1ccc(-c2nsc3c(N4CCCCC4C)ncnc23)cc1 (stereo not given)	75.6*	-1.6	46.0	89.8*	31.8	91.6*	2.9
CCOC(=O)c1ccc(NC(=O)c2nc[nH]c2C(=O)NCC(=O)OC(C)(C)C)cc1	/	/	24.9	36.3	9.2	/	/
Cc1ccc(CSCCNS(=O)(=O)c2ccccc2)cc1	-22.4	3.5	-7.6	-10.6	-16.3	/	/
O=[N+]([O-])c1ccc(O)c(/C=N/Nc2ccccn2)c1	65.5*	5.0	118.4*	95.2*	-2.9	57.9	54.0*
SMILES	KLF5 inhibitor	IEC-6 tox-1	CSC inhib	aSyn UTR inh	SKKanGAS inh	KLF5 inh confirm	IEC-6 tox-2
COc1ccc(CNC(=O)C2CC(c3ccc(OC)cc3)=NO2)cc1 (stereo not given)	-32.7	2.2	5.8	-17.8	-6.5	/	/
CCN(c1cccc(C)c1)S(=O)(=O)c1ccc2c(c1)N(C(C)=O)CCS2	-5.6	-2.3	/	17.1	1.4	/	/
Cc1ccc2nc(NC(=O)c3ccccn3)sc2c1	64.7*	19.9	84.0*	111.4*	85.3*	86.8*	98.1*
CCN1C=CC(=C2C(=O)c3ccccc3C2=O)C=C1	86.9*	12.1	-5.8	96.1*	25.4	96.0*	8.8
CCN(CC)C(=O)C(=O)N/N=C/c1ccc(C(=O)OC)cc1	10.5	13.4	-3.3	2.5	4.1	/	/
O=C(Nc1ncc([N+](=O)[O-])s1)c1ccc2c(c1)OCO2	76.3*	12.3	49.9	102.6*	17.5	55.2	35.5*
c1cc2c(cc1C1=NNC(=NC3CC3)SC1)OCCO2	79.3*	4.0	27.9	111.0*	5.1	102.1*	30.3*
COc1ccccc1N=Nc1ccc(O)c2ncccc12	74.7*	3.7	26.9	36.6	94.5*	46.8	1.4
FCCCOc1ccc(-c2nccc(-c3ccccn3)n2)cc1	-41.8	9.6	0.3	-63.4	-0.2	/	/
COc1ccc(-c2cc3nc(C)n(N)c(=O)c3s2)cc1	96.0*	17.7	97.1*	115.5*	88.4*	108.7*	36.0*
COc1ccccc1N1CCN(Cc2cc(Br)c(O)c3ncccc23)CC1	93.0*	0.9	77.4*	77.0*	82.3*	65.0*	-2.5
COc1ccc(CC2SC(N)=NC2=O)cc1 (stereo not given)	1.9	3.1	0.9	3.3	-5.1	/	/
COc1ccc(/C=C/c2nc3ccccc3n2C)cc1	67.5*	11.5	88.1*	108.8*	66.0*	95.5*	33.6*
Cc1ccc2nc(NC(=O)c3ccc(OCC4CCCO4)cc3)sc2c1 (stereo not given)	67.7*	-7.8	-13.0	-41.6	12.5	-25.0	9.8
O=C1Nc2ccccc2S/C1=C/Nc1cccc(Cl)c1	-21.6	-2.3	48.2	-202.5	75.7*	/	/
CC(=O)Nc1nonc1NC(C)=O	-25.2	0.7	2.7	-9.7	0.2	/	/
CC(C)(C)c1ccc(C(=O)O/N=C(\N)c2ccccn2)cc1	88.8*	-1.7	-5.7	94.0*	-0.9	96.1*	-12.3
Cc1cc(C(=O)N/N=C/c2ccc([N+](=O)[O-])cc2)c2ccccc2n1	6.4	5.8	49.2	11.6	-1.4	/	/
O=C(/C=C/c1ccccc1)Nc1cccc(C(=O)O)c1	102.3*	4.2	-4.9	94.5*	4.5	101.1*	1.3
N/C(=N\OCc1ccc([N+](=O)[O-])cc1)c1ccccn1	87.8*	0.5	-9.9	112.1*	-25.7	97.3*	-2.7
O=C(N[C@@H]1CCC(=O)N(CC[C@H](Oc2ccccc2)c2ccccc2)CC1)OCc1ccccc1	-1.8	5.1	6.3	-16.6	10.6	/	/
O=C(N/N=C/c1cc([N+](=O)[O-])ccc1O)c1c[nH]c2ccccc12	-26.3	-3.9	?	-9.0	65.7*	/	/
CSc1nnc(-c2ccccc2)o1	-2.1	-3.9	-6.5	-14.3	-1.2	/	/
COc1ccc(OCc2nnc(SCC(=O)Nc3nnc(C4CC4)s3)n2C)cc1	-16.5	3.7	-5.4	13.4	0.0	/	/
CCCN1C=CC(=C2C(=O)c3ccccc3C2=O)C=C1	107.2*	17.7	54.9	131.6*	34.6	106.2*	24.2*
O=C(N/N=C/c1cc([N+](=O)[O-])ccc1Cl)c1cnccn1	-6.8	-1.0	57.8	81.1*	-13.5	/	/
